We go through 56 compounds from PubChem BioAssay (EPA / NIEHS).

The source made the active and inactive calls. The calls were made as follows: active = hit-call score of the fitted dose curve at least 0.9, where 1 is the maximum; inactive = score below 0.9.

Experiment [1] in a line: ATG_CRE_CIS: Attagene CIS-FACTORIAL HepG2 Assay for human cAMP Responsive Element (CRE) binding protein 3 (AID 2282926). As to conditions: HepG2 CRE cis-reporter, Attagene multiplexed mRNA; actives raise or lower the signal. Summed up:
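Cells carrying cis-regulated reporter constructs respond through their own endogenous factors. After 24 h treatment, RNA is reverse-transcribed, amplified, labelled and sized by capillary electrophoresis; up- and down-regulation are both scored against vehicle.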

Experiment [2] has as its target CCAAT/enhancer-binding protein beta (Homo sapiens) (UniProt P17676). In words: ATG_C_EBP_CIS: Attagene CIS-FACTORIAL HepG2 Assay for human CCAAT/Enhancer Binding Protein (C/EBP) beta (AID 2282927). As to conditions: HepG2 Attagene cis-factorial transcription factor reporter; actives raise or lower the signal. The procedure, abridged: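 Changes in reporter mRNA, rather than exogenous chimeric receptor activity, reflect native C/EBP signalling in transfected HepG2 cells dosed for 24 h; transcripts are detected by RT-PCR and capillary electrophoresis.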

A short description of experiment [3]: ATG_CMV_CIS: Attagene CIS-FACTORIAL HepG2 Assay for human CMV (Internal Marker) (AID 2282928).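 Also: endpoint acts as a background internal control marker rather than a target.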 As to conditions: HepG2 CMV promoter reporter, transcription factor profiling; actives raise or lower the signal. Summed up:
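Readout: fluorescent reporter cDNA fragments separated by capillary electrophoresis after RT-PCR and HpaI cut. Cells: HepG2 carrying transfected cis-promoter reporter constructs, dosed 24 h. Endpoint serves as background internal-marker control, fit bidirectionally versus DMSO.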

Sequence of CCAAT/enhancer-binding protein beta (Homo sapiens) (P17676 whole entry, looked up): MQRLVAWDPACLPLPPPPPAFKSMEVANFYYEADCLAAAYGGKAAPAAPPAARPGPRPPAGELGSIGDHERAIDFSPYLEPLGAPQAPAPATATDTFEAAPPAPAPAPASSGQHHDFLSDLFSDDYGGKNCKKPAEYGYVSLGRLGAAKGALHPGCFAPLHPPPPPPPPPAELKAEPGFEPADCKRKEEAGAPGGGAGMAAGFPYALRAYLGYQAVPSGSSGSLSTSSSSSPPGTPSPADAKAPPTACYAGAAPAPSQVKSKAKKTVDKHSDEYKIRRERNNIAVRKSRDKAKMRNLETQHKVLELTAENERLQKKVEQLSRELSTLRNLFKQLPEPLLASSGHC

With `CNC(=O)CSP(=O)(OC)OC`, the call in experiment [1], in experiment [2] and in experiment [3] was inactive.

Regarding `CC(O)(CS(=O)(=O)c1ccc(F)cc1)C(=O)Nc1ccc(C#N)c(C(F)(F)F)c1` (stereo not drawn), the compound was called inactive in experiment [1], in experiment [2] and in experiment [3].

`[F][Sn]([c]1ccccc1)([c]1ccccc1)[c]1ccccc1`: the concentration at half-maximal activity (AC50) is 0.321 µM (active) in experiment [1], 2.15 µM (active) in experiment [2] and 0.334 µM (active) in experiment [3].

Regarding `C=CCCl`, the result in experiment [1], in experiment [2] and in experiment [3] was inactive.

For the compound `Cc1ccccc1OP(=O)(Oc1ccccc1C)Oc1ccccc1C`, the call in experiment [1], in experiment [2] and in experiment [3] was inactive.

Consider `O=C(NC(=O)c1c(F)cccc1F)Nc1cc(Cl)c(F)c(Cl)c1F`, for which the call in experiment [1], in experiment [2] and in experiment [3] was inactive.

As to `ClCc1ccccc1Cl`, the AC50 in experiment [1] is 83.5 µM (active). For the same compound, the result in experiment [2] and in experiment [3] was inactive.

For `N#CCCC(Br)(C#N)CBr` (stereo not drawn), the results for the concentration at half-maximal activity (AC50) in experiment [1] and in experiment [3] were 53.5 µM (active) and 62.1 µM (active), respectively. The outcome in experiment [2] was inactive.

As for `CCNc1nc(NCC)nc(SC)n1`, the outcome in experiment [1], in experiment [2] and in experiment [3] was inactive.

For `CC(C)(C1CCC(O)CC1)C1CCC(O)CC1` (stereo not drawn), the result in experiment [1], in experiment [2] and in experiment [3] was inactive.

In the case of `FC(F)OCC(F)(F)C(F)(F)F`, the outcome in experiment [1], in experiment [2] and in experiment [3] was inactive.

For the compound `COc1ccc(N)cc1`, the result in experiment [1], in experiment [2] and in experiment [3] was inactive.

For `ClCCCCl`, the compound was classed as inactive in experiment [1], in experiment [2] and in experiment [3].

Take `CCOC(=O)c1ccccc1S(=O)(=O)NC(=O)Nc1nc(Cl)cc(OC)n1`: the result in experiment [1], in experiment [2] and in experiment [3] was inactive.

On to `CC1(C)COP(Oc2ccccc2)OC1`, for which the compound was called inactive in experiment [1], in experiment [2] and in experiment [3].

For `O=NN1CCCCCC1`, the compound was classed as inactive in experiment [1], in experiment [2] and in experiment [3].

As for `O=S1(=O)OC(c2cc(Br)c(O)c(Br)c2)(c2cc(Br)c(O)c(Br)c2)c2ccccc21`, the call in experiment [1], in experiment [2] and in experiment [3] was inactive.

In the case of `CCOP(=O)(OCC)SCCSCC`, the outcome in experiment [1], in experiment [2] and in experiment [3] was inactive.

On to `BrCCCCBr`, for which the call in experiment [1], in experiment [2] and in experiment [3] was inactive.

As for `COCC(=O)N(c1c(C)cccc1C)[C@H](C)C(=O)OC`, the compound was called inactive in experiment [1], in experiment [2] and in experiment [3].

As for `COc1nn(C(=O)NS(=O)(=O)c2ccccc2OC(F)(F)F)c(=O)n1C`, the compound was called inactive in experiment [1], in experiment [2] and in experiment [3].

On to `O=c1nc(O)n(Cl)c(=O)n1Cl`, for which the compound was called inactive in experiment [1], in experiment [2] and in experiment [3].

In the case of `CCCCN(CCCC)C(=S)[S-].CCCCN(CCCC)C(=S)[S-].[Ni+2]`, the compound was called inactive in experiment [1], in experiment [2] and in experiment [3].

Consider `CCCSP(=S)(OCC)Oc1ccc(Cl)cc1Cl` (stereo not drawn), for which the compound was called inactive in experiment [1], in experiment [2] and in experiment [3].

With `CCCCS(=O)(=O)Cl`, the compound was classed as inactive in experiment [1], in experiment [2] and in experiment [3].

As for `CCOc1cc(C=O)ccc1O`, the compound was classed as inactive in experiment [1], in experiment [2] and in experiment [3].

On to `CC(C)(c1ccc(O)c(-c2ccccc2)c1)c1ccc(O)c(-c2ccccc2)c1`, for which the compound was classed as inactive in experiment [1], in experiment [2] and in experiment [3].

For the compound `CCN(N=O)C(N)=O`, the compound was called inactive in experiment [1], in experiment [2] and in experiment [3].

With `CCOC(=O)Cc1ccccc1`, the result in experiment [1], in experiment [2] and in experiment [3] was inactive.

With `CN(N=O)C(N)=O`, the compound was classed as inactive in experiment [1], in experiment [2] and in experiment [3].

Consider `O=CCCl`, for which the half-maximal activity concentration (AC50) in experiment [1] is 24.7 µM (active); in experiment [2], 25 µM (active); in experiment [3], 60.9 µM (active).

`CCCCN(CCCCO)N=O`: the compound was called inactive in experiment [1], in experiment [2] and in experiment [3].

On to `C=C(C)C(=O)OCC(CC)CCCC` (stereo not drawn), for which the outcome in experiment [1], in experiment [2] and in experiment [3] was inactive.

Regarding `CC(C)CC(C)(c1ccc(O)cc1)c1ccc(O)cc1`, the outcome in experiment [1], in experiment [2] and in experiment [3] was inactive.

In the case of `C=CC(=O)[O][Sn]([CH2]CCC)([CH2]CCC)[CH2]CCC`, the AC50 in experiment [1] was 0.412 µM (active). The outcome in experiment [2] and in experiment [3] was inactive.

For the compound `CCOP(=O)(OCC)OC(=CCl)c1ccc(Cl)cc1Cl`, the outcome in experiment [1], in experiment [2] and in experiment [3] was inactive.

Regarding `CN(N=O)c1ccc([N+](=O)[O-])cc1`, the outcome in experiment [1], in experiment [2] and in experiment [3] was inactive.

With `C1CCC(C2CCCCC2)CC1`, the compound was called inactive in experiment [1] and in experiment [2]. The concentration at half-maximal activity (AC50) in experiment [3] is 86.2 µM (active).

For `Cc1cccc(C)c1NC(=O)CN1CCCC1=O`, the call in experiment [1], in experiment [2] and in experiment [3] was inactive.

As for `OC(c1ccc(Cl)cc1)(c1ccc(Cl)cc1)c1cccnc1`, the result in experiment [1] and in experiment [3] was inactive. In experiment [2], the concentration at half-maximal activity (AC50) is 11.1 µM (active).

As for `O=C1C=CC(=O)c2ccccc21`, the compound was classed as inactive in experiment [1], in experiment [2] and in experiment [3].

Turning to `N#CS`, the compound was classed as inactive in experiment [1], in experiment [2] and in experiment [3].

In the case of `CCCCN(CCCC)C(=S)S`, the compound was called inactive in experiment [1] and in experiment [2]. For the same compound, the AC50 in experiment [3] was 162 µM (active).

For the compound `CS(=O)(=O)c1ccc(C(=O)C2C(=O)CCCC2=O)c(Cl)c1COCC(F)(F)F`, the compound was called inactive in experiment [1], in experiment [2] and in experiment [3].

`CCN(CC)C(=O)C(Cl)=C(C)OP(=O)(OC)OC`: the outcome in experiment [1], in experiment [2] and in experiment [3] was inactive.

As for `O=[N+]([O-])c1cccc2ccccc12`, the result in experiment [1], in experiment [2] and in experiment [3] was inactive.

Turning to `O=c1[nH]c2ccccc2n1C1CCN(CCCC(c2ccc(F)cc2)c2ccc(F)cc2)CC1`, in experiment [1], the compound was called inactive. The AC50 in experiment [2] was 5.75 µM (active); in experiment [3], 3.71 µM (active).

`C[C@H]1C(=O)O[C@@H]2CCN3CC=C(COC(=O)[C@](C)(O)[C@]1(C)O)[C@H]23`: the result in experiment [1], in experiment [2] and in experiment [3] was inactive.

For `Cc1cc(C(F)(C(F)(F)F)C(F)(F)F)ccc1NC(=O)c1cccc(I)c1C(=O)NC(C)(C)CS(C)(=O)=O`, the compound was called inactive in experiment [1], in experiment [2] and in experiment [3].

For `C=CC(F)(C(F)(F)F)C(F)(F)C(F)(F)F` (stereo not drawn), the outcome in experiment [1], in experiment [2] and in experiment [3] was inactive.

Turning to `Cc1ccc2nc3sc(=O)sc3nc2c1`, the AC50 in experiment [1] is 6.6 µM (active); in experiment [2], 25 µM (active). Moreover, in experiment [3], the call was inactive.

Turning to `C=CCN=C=S`, the compound was called inactive in experiment [1], in experiment [2] and in experiment [3].

Regarding `N#CCC#N`, the outcome in experiment [1], in experiment [2] and in experiment [3] was inactive.

Consider `CCOP(=S)(OCC)O/N=C(\C#N)c1ccccc1`, for which the compound was called inactive in experiment [1], in experiment [2] and in experiment [3].

Consider `N#Cc1ccc(Cl)cc1`, for which the result in experiment [1], in experiment [2] and in experiment [3] was inactive.

In the case of `O=C(CCl)Nc1ccccc1`, the AC50 in experiment [1] was 13.2 µM (active). Further, the outcome in experiment [2] and in experiment [3] was inactive.

What is called AC50 is the midpoint of the concentration-response curve, whichever way the signal moves.
